{
  "source": "PubChem BioAssay AID2685",
  "about": "(National Center for Advancing Translational Sciences (NCATS), 2010)",
  "note": "About 2,100 (0.66%) of roughly 320,000 compounds were called active. Another 53% or so got no clear call; they are omitted. Calls follow the shape of the dose curve; as a rule, active = well fitted inhibition curve with a large enough effect in the signal ratio, with a control signal flat (not every such curve was filed as active); inconclusive = small, poorly fitted or top-dose-only effect, or effect the other way, or a change in a side signal; inactive = flat fitted curve, though single readings scatter; the % refers to the signal ratio. The entries come from a sample that favours actives as a whole. Potency is read from the fitted curve at half-maximal effect.",
  "data": [
    {"experiment": "qHTS Assay for Lipid Storage Modulators in Drosophila S3 Cells;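 as to cell number change: cells counted by Cell Tracker Red CMTPX staining in the red channel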; as to lipid storage change, negative = inhibition: % is scaled to controls: 0 for no effect and ±100 for the full control effect", "conditions": "BODIPY lipid droplet fluorescence, 18-24 h, cells fed with added oleic acid; cell number change: measured here: cell count max response; series mostly up to 46.1 µM; lipid storage change, negative = inhibition: at the top concentration", "method_in_brief": "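Laser-scanning cytometry quantifies lipid droplet accumulation (500–530 nm total intensity; droplet/cell object ratio) in oleic acid-fed (400 uM added) Drosophila S3 cells treated with a concentration series. 20 uM Triacsin C defined 100% inhibition.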", "units": {"cell number change": "%"}, "values": [
      {"smiles": "Cc1ccc2c(CC(=O)NCc3cccs3)coc2c1", "outcome": "inactive", "cell number change": 20.1},
      {"smiles": "COc1ccc2oc(C(=O)OC(C)C(=O)N3CCC(C)CC3)c(C)c2c1", "note": "(centres undefined)", "lipid storage change, negative = inhibition": "-4.24% (inactive)", "cell number change": -13.1},
      {"smiles": "CCOC(=O)Cn1nc(C)c(NC(=O)CCc2ccccc2)c1C", "outcome": "inactive", "cell number change": 12.6},
      {"smiles": "O=C(c1ccccc1Cl)N1CCC(c2nc3c(nnn3Cc3ccco3)c(=O)[nH]2)CC1", "lipid storage change, negative = inhibition": "-9.79% (inactive)", "cell number change": -9.84},
      {"smiles": "CC(C)N1C(=O)S/C(=C/c2cccnc2)C1=O", "lipid storage change, negative = inhibition": "-20.1% (inactive)", "cell number change": 16.4},
      {"smiles": "Cn1c(=O)c2c(nc(NCc3ccco3)n2CC(O)CO)n(C)c1=O", "note": "(centres undefined)", "lipid storage change, negative = inhibition": "-6.18% (inactive)", "cell number change": 9.76},
      {"smiles": "O=S(=O)(NCc1ccccc1Cl)c1ccc(-n2cccn2)cc1", "Potency": "16.4 µM (active)", "cell number change": -0.567},
      {"smiles": "NC(=O)c1ccc(NC(=O)C#Cc2ccccc2)cc1", "outcome": "inactive"},
      {"smiles": "Cc1cc(C)cc(SCc2noc(C(=O)NCc3ccccc3)c2C(=O)NCc2ccccc2)c1", "outcome": "inactive", "cell number change": -2.6},
      {"smiles": "CC(C)(C)NC(=O)CN(C(=O)CCN1CCCc2ccccc21)C(C)(C)C", "Potency": "14.6 µM (active)"},
      {"smiles": "COC(=O)Cc1cc(=O)n2[nH]c(C)c(-c3ccccc3)c2n1", "lipid storage change, negative = inhibition": "-8.25% (inactive)", "cell number change": -1.66},
      {"smiles": "Nc1c(N(CCC2=CCCCC2)C(=O)C2CC2)c(=O)[nH]c(=O)n1Cc1ccccc1", "lipid storage change, negative = inhibition": "-4.29% (inactive)", "cell number change": 10.2},
      {"smiles": "COc1cc(F)c(C2=CC(=O)C[C@H](c3ccc(F)cc3)C2)cc1F", "Potency": "0.731 µM (active)", "cell number change": -1.88},
      {"smiles": "O=C(Nc1cccc(F)c1)NC1CCCCCCC1", "Potency": "14.6 µM (active)", "cell number change": 14.2},
      {"smiles": "Cc1c(N=Cc2ccccn2)c(=O)n(-c2ccccc2)n1C", "Potency": "16.4 µM (active)", "cell number change": -11.2},
      {"smiles": "O=C(Cc1ccc([N+](=O)[O-])cc1)NC(C(=O)O)C(O)c1cccc([N+](=O)[O-])c1", "note": "(centres undefined)", "lipid storage change, negative = inhibition": "19.1% (inactive)", "cell number change": -5.25},
      {"smiles": "COc1cccc(N2CCN(CC(=O)Nc3ccnn3C3CCCC3)CC2)c1", "Potency": "10.3 µM (active)", "cell number change": -10.7},
      {"smiles": "COc1cc(C)nc(NCc2ccccc2)n1", "outcome": "inactive"},
      {"smiles": "CCCn1c(=N)c(C(=O)NC2CCCC2)cc2c(=O)n3cccc(C)c3nc21", "lipid storage change, negative = inhibition": "-0.957% (inactive)", "cell number change": -9.76},
      {"smiles": "N#Cc1ccc(C(=O)OCCCc2cc3ccccc3c(=O)o2)cc1", "lipid storage change, negative = inhibition": "9.51% (inactive)", "cell number change": 18},
      {"smiles": "Nc1nc(SCC(=O)Nc2cccnc2Cl)n[nH]1", "outcome": "inactive"},
      {"smiles": "COc1cc(/C=N/n2c(-c3cc(C)[nH]n3)n[nH]c2=S)ccc1O", "lipid storage change, negative = inhibition": "-10.3% (inactive)", "cell number change": 4.27},
      {"smiles": "COc1ccc(NC2CCCN(C(=O)CSc3ccncc3)C2)cc1", "note": "(centres undefined)", "Potency": "0.231 µM (active)", "cell number change": -29},
      {"smiles": "Cc1ccccc1-n1nc(C)c2cc(C(=O)N3CCOCC3)sc21", "lipid storage change, negative = inhibition": "0.853% (inactive)", "cell number change": 4.65},
      {"smiles": "O=C(C1CCN(C2CCN(C/C=C/c3ccccc3)CC2)CC1)N1CCOCC1", "lipid storage change, negative = inhibition": "0.713% (inactive)", "cell number change": 7.25},
      {"smiles": "Nc1c(C(=O)NCCc2ccccc2)nnn1Cc1ccc(Br)cc1F", "lipid storage change, negative = inhibition": "6.34% (inactive)", "cell number change": 2.88},
      {"smiles": "Nc1cc([N+](=O)[O-])ccc1O", "Potency": "9.2 µM (active)", "cell number change": -17.1},
      {"smiles": "CCOC(=O)N1CCN(CC(O)COc2ccccc2C(C)C)CC1", "note": "(centres undefined)", "lipid storage change, negative = inhibition": "-5.66% (inactive)", "cell number change": -2.25},
      {"smiles": "CCCCn1nnc(NC(=O)c2sc3cc(Cl)ccc3c2Cl)n1", "lipid storage change, negative = inhibition": "14.6% (inactive)", "cell number change": -11.4},
      {"smiles": "O=C(Cc1ccccc1)NNC(=O)c1ccc(NC(=O)c2ccccc2)cc1", "lipid storage change, negative = inhibition": "-12.8% (inactive)", "cell number change": 27.8},
      {"smiles": "COc1ccc(CC(=O)N(C)Cc2cccc(F)c2)cc1S(=O)(=O)N1CCOCC1", "lipid storage change, negative = inhibition": "21.5% (inactive)", "cell number change": 18.8},
      {"smiles": "COc1ccc(NC(=O)/C=C/c2ccc(Br)o2)cn1", "lipid storage change, negative = inhibition": "0.369% (inactive)", "cell number change": 2.5},
      {"smiles": "CC(=O)N(C)c1ccc(NC(=O)c2ccc([N+](=O)[O-])cc2Cl)cc1", "outcome": "inactive", "cell number change": 1.5},
      {"smiles": "CCCn1c(=O)c2sccc2n2c(CCCC(=O)NCC3CCCO3)nnc12", "note": "(centres undefined)", "Potency": "20.6 µM (active)", "cell number change": -21.7},
      {"smiles": "O=S(=O)(c1cccc2cccnc12)N(CCO)CCO", "lipid storage change, negative = inhibition": "-7.46% (inactive)", "cell number change": -16.7},
      {"smiles": "O=C(c1ccc(Cl)cc1)N1CCN(c2ccc(F)cc2)CC1", "lipid storage change, negative = inhibition": "8.11% (inactive)", "cell number change": -2.3},
      {"smiles": "Cc1cc(C(=O)NN=C2C3CC4CC(C3)CC2C4)c2ccccc2n1", "lipid storage change, negative = inhibition": "-6.2% (inactive)", "cell number change": -7.65},
      {"smiles": "CCCCNC(=O)CC1NCCNC1=O", "note": "(centres undefined)", "lipid storage change, negative = inhibition": "-8.27% (inactive)", "cell number change": -9.85},
      {"smiles": "CCCCC(=O)Nc1cccc(-c2nc3ncccc3o2)c1", "lipid storage change, negative = inhibition": "18.9% (inactive)", "cell number change": 0.0678},
      {"smiles": "CCC(=O)N1CCN(c2ccc(NC(=O)c3ccc4c(c3)OCCO4)cc2)CC1", "lipid storage change, negative = inhibition": "1.66% (inactive)", "cell number change": 25.3},
      {"smiles": "COc1ccc(-n2nc3c(c2NC(=O)CCCl)CSC3)cc1", "lipid storage change, negative = inhibition": "25.1% (inactive)", "cell number change": 1.89},
      {"smiles": "COC(=O)c1c(NC(=O)CC2Nc3ccccc3NC2=O)sc(C)c1C", "note": "(centres undefined)", "outcome": "inactive", "cell number change": 18.7},
      {"smiles": "C/C(=N\\NC(=O)CC#N)c1ccc(Oc2ccccc2)cc1", "lipid storage change, negative = inhibition": "6.93% (inactive)", "cell number change": 6.12},
      {"smiles": "COc1ccc(Nc2cc(C)c3cc([N+](=O)[O-])ccc3n2)cc1", "lipid storage change, negative = inhibition": "-8.57% (inactive)", "cell number change": 3.7},
      {"smiles": "O=C(Cc1ccc(Br)cc1)Nc1cccc(S(=O)(=O)N2CCOCC2)c1", "lipid storage change, negative = inhibition": "2.72% (inactive)", "cell number change": -12.5},
      {"smiles": "COc1ccc(Br)cc1CN(C)C(=O)c1ccc2c(c1)NC(=O)C(C)S2", "note": "(centres undefined)", "lipid storage change, negative = inhibition": "4.83% (inactive)"},
      {"smiles": "COc1ccc(CSc2nncn2C)cc1[N+](=O)[O-]", "outcome": "inactive", "cell number change": -11.4}
    ]}
  ]
}
